Measurements reported in paper PMC4336329 (PLoS ONE, 2015).
Out of some 310,000 compounds screened, about 14,000 (4.5%) showed an effect of 50% or more. The effect is printed as a negative number. The full list was thinned out, with strong results kept by preference.

The molecules below were run against human ether-à-go-go-related gene (hERG) potassium channel (human, UniProt Q12809) (assay: primary screen, population patch clamp on CHO cells stably expressing hERG; higher = less effect of the substance).
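Also: peak tail current of the secondary pulse compared with the same well before compound.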

human ether-à-go-go-related gene (hERG) potassium channel, sequence (Q12809 whole entry, looked up): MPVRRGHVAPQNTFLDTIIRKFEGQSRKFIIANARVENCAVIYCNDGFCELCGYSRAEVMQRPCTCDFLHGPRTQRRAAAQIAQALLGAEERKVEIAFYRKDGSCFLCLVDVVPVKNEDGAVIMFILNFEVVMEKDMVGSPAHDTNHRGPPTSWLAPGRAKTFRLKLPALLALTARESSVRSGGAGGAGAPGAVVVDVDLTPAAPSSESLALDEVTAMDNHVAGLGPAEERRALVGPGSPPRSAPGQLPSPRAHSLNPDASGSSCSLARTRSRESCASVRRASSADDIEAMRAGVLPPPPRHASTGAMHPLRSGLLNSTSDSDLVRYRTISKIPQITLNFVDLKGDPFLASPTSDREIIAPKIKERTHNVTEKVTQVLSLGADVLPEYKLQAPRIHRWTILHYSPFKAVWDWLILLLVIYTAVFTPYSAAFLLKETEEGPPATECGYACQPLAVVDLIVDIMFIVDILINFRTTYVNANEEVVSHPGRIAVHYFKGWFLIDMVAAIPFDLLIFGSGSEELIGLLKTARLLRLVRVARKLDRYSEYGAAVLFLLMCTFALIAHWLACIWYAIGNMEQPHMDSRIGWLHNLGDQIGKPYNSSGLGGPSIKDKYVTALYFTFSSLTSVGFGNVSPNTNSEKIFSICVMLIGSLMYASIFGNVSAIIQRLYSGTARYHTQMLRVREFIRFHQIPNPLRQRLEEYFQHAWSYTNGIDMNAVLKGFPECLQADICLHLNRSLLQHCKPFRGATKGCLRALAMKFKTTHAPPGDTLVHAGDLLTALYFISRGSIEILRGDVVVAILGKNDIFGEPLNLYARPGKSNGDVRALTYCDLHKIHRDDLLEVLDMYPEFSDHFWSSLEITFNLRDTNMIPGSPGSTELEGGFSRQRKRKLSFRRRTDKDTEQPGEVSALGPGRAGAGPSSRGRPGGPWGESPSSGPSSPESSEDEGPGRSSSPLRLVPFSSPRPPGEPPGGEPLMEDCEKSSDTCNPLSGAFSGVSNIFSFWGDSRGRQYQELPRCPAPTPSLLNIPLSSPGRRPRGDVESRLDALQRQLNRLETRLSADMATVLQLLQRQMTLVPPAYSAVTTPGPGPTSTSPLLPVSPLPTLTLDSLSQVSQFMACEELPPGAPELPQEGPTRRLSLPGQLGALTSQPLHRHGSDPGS

Compound | hERG current change (%, negative = inhibition) at 10uM
Cc1ccc2nsnc2c1NC(=O)c1ccc([N+](=O)[O-])o1 | 13.1%
COc1ccc(-n2nc(C(=O)N3CCC(N4CCCCC4)CC3)c3c4ccccc4n(C)c3c2=O)cc1 | 7.1%
Cc1nc(C)c(C(=O)NNS(=O)(=O)c2ccccc2)s1 | 8.26%
O=C(c1ccc(Br)o1)N1CCN(c2ccccn2)CC1 | -19.3%
COCCn1c(SCC(=O)Nc2ccc(Cl)cn2)nc2ccccc21 | -32.1%
COc1ccc(NC(=O)CCC(=O)Nc2cc(OC)c(NC(=O)c3ccco3)cc2OC)c(OC)c1 | 20.4%
CC(=O)N1CCN(c2nc3ccc([N+](=O)[O-])cc3s2)CC1 | -46.6%
COCC(C)NC(=O)CSc1ncnc2sc(-c3ccccc3)cc12 (centres unmarked) | -10.1%
CCOC(=O)N1CCC(NC(=O)COc2cc(=O)n(C)c3ccccc23)CC1 | 6.6%
O=C1CCN(Cc2cccnc2)CCN1[C@H](CO)c1ccccc1 | 16%
CCOc1ccccc1C(=O)NCC(=O)Nc1ncccc1C | 14%
CCCCn1c(=O)[nH]c(=O)c2c1nc(-c1ccccc1F)n2Cc1ccccc1OC | 11.5%
CCc1nnc2n1N=C(c1ccc(Cl)cc1)CS2 | 8.48%
O=C(Nc1ccc(F)cc1)N1CCN(c2ccc(F)cc2)CC1 | -67.8%
O=C(CNS(=O)(=O)c1ccc(Br)cc1)N1CCN(c2ccc(F)cc2)CC1 | -56.5%
Cc1c(C(=O)N2CCN(C(=O)c3ccccc3)CC2)oc2ccc(F)cc12 | -44.8%
O=S(=O)(N/N=C/c1ccc(N2CCOCC2)cc1)c1ccc(Br)cc1 | 15.1%
COC(=O)N[C@H](CC(C)=O)c1cccc(C(F)(F)F)c1 | 19.5%
C/C=C/n1ccnc1CC(O)(c1ccccc1)c1ccc(C)cc1 (centres unmarked) | -22.5%
O=C(NCCc1ccc(Cl)cc1)/C(=C/c1cccnc1)NC(=O)c1ccccc1 | -70.9%
N#Cc1ccc(C2=CC(=O)C[C@H](c3ccc(Cl)cc3)C2)cc1 | -71.9%
CCOC(=O)c1c(S(=O)(=O)N2CCCC(C(=O)Nc3ccc(C)cn3)C2)c(C)n(C)c1C (centres unmarked) | 19.7%

Compound | hERG current change (%, negative = inhibition) at 10uM
CCCSc1nnc(-c2cccc(S(=O)(=O)N(C)C)c2)n1-c1cc(OC)ccc1OC | -68.2%
CC(C)CCN(C(=S)Nc1cccc(F)c1)C1CCN(C(C)C)CC1 | -42.9%
COc1ccccc1NC(=O)Cn1cnc2c(cnn2-c2ccc(C)c(C)c2)c1=O | 12.1%
COc1cccc(CN2CCN(C3CCN(c4cccc(C)c4C)CC3)CC2CCO)c1 (centres unmarked) | -66.2%
CCCCn1c(=O)n(CC(=O)Nc2ccc(C)c(Cl)c2)c(=O)c2c1ncn2Cc1ccco1 | -6.22%
NC(=O)[C@@H]1[C@@H]2C(=O)N(c3ccc(F)cc3)C(=O)[C@@H]2[C@H]2C=Cc3ccccc3N21 | 14.2%
CC(C)c1[nH]nc2c1C1(CCN(Cc3ccccc3)CC1)C(C#N)=C(N)O2 | -25.5%
O=C(O)Cc1ccc(NC(=O)c2cnccn2)cc1 | 26.1%
CCNC(=O)N1CCCC(C(=O)c2ccc3cc(OC)ccc3c2)C1 (centres unmarked) | -22.5%
CCc1ccc(C(=O)N/N=C/c2cccc3ccccc23)nc1 | 1.8%
O=C(NCCCN1CCOCC1)c1cc(-c2ccc(F)cc2)nc2ccccc12 | -27.5%
O=C(OCC(=O)c1ccc([N+](=O)[O-])cc1)/C(=C/c1ccc(Cl)cc1)NC(=O)c1ccccc1 | -63.3%
CCCn1c2ccccc2c2cc(C(=O)O)ccc21 | 6.24%
COc1ccc(CCN(C)C(=O)c2ccc(C)c(S(=O)(=O)N3CCCCC3)c2)cc1OC | -20.9%
CC1CC(C)CN(S(=O)(=O)c2ccc(NC(=S)NC(=O)c3ccccc3)cc2)C1 (centres unmarked) | 8.01%
CCOc1cc(NCCN2CCOCC2)c([N+](=O)[O-])cc1OCC | -7.79%
COc1ccc(OC)c(NC(=O)c2ccc(Cl)cc2)c1 | -5.32%
COP(=O)(NS(=O)(=O)c1ccccc1)OC | 19.9%
CCC(=O)c1ccc(N2CCN(C(=O)c3cc([N+](=O)[O-])ccc3N3CCN(C)CC3)CC2)c(F)c1 | -46.4%
COC(=O)c1ccsc1NC(=O)CN1CCN(Cc2ccc3c(c2)OCO3)CC1 | -78.4%
O=C(O)c1cccc(Oc2ncnc3sc4c(c23)CCCC4)c1 | 34.5%
CCCOc1ccc(Cn2ccnc2)cc1[N+](=O)[O-] | -52.3%

Compound | hERG current change (%, negative = inhibition) at 10uM
CSc1ccccc1NC(=O)COc1ccc(Cl)cc1 | -17.5%
Cn1nc(C(=O)N2CCN(c3ccc([N+](=O)[O-])cc3)CC2)c2c1-c1ccccc1S(=O)(=O)C2 | -31.4%
Cc1cc(-c2ccc(C)c(S(=O)(=O)NCc3ccc(Br)cc3)c2)on1 | -31%
Cc1cccc(NC(=O)c2cccc(S(=O)(=O)N(C)c3ccccc3)c2)n1 | -28.7%
Cc1ccc(CNC(=O)CCC(=O)N2CC(C)Oc3ccccc32)cc1 (centres unmarked) | -28%
O=[N+]([O-])c1ccc(C[n+]2cccc3ccc4cccnc4c32)cc1.[Br-] | -62.6%
CCN1CCN(CCCNC(=O)c2ccc3c(c2)N(Cc2ccccc2)CCS3)CC1 | -39.3%
COCCNC(=O)c1onc(CSc2ccc(F)c(F)c2)c1C(=O)NCCOC | -25.5%
COc1ccc(C(=O)N/N=C(\Cc2ncc[nH]2)c2ccccc2)cc1 | 2.43%
CN(C)CCNC(=O)CN1C(=O)CSc2ccc(S(=O)(=O)N3CCCCC3)cc21 | 12.5%
Cl.O=C1CC[C@@]2(O)[C@H]3Cc4ccc(O)c5c4[C@@]2(CCN3CC2CC2)[C@H]1O5 | 0.91%
CC(Sc1ccc(Cl)cc1)C(=O)Nc1ccc(S(=O)(=O)N2CCOCC2)cc1 (centres unmarked) | -22.7%
CCn1c(C2CCN(Cc3ccccc3)CC2)n[nH]c1=S | -17.3%
CSc1cccc(NC(=S)N(CCC(C)C)C2CCN(C(C)C)CC2)c1 | -52.5%
O=C(NCCNC1CCC(c2ccccc2)CC1)c1ccc(F)cc1 (centres unmarked) | -58.3%
COC(=O)C1CCN(C(=O)COC(=O)c2n[nH]c3ccccc23)CC1 | 10.8%
Cc1ccccc1OCC(=O)NNC(=O)c1cc(S(=O)(=O)N(C)C)ccc1N1CCCC1 | 0.0569%
N#CC1=C(N)Oc2n[nH]c(-c3cccs3)c2C1C1CCCCC1 (centres unmarked) | 8.73%
O=C(Nc1cccc(-c2nc3ccccc3s2)c1)c1cccs1 | -53.1%
Cc1ccc2cc3c(NS(=O)(=O)c4cccc5nonc45)nn(CC(C)C)c3nc2c1 | 9.9%
OC(CNCc1ccc(F)cc1)(c1ccc(F)cc1)c1ccc(F)cc1 | -33.7%
O=C1CC(c2ccccc2)CC(O)=C1C=NCCN1CCNCC1 (centres unmarked) | 9.28%

Compound | hERG current change (%, negative = inhibition) at 10uM
CC1CCN(c2ccc(C(=O)N3CCOCC3)cc2[N+](=O)[O-])CC1 | -0.762%
CCOC(=O)N1CCN(C(=O)c2ccc(OC)cc2)CC1 | 19.8%
Brc1ccc(-c2cnc3n2CCCC3)cc1 | -34.2%
COC(=O)c1[nH]c2cccc(OC)c2c1NC(=O)C(C)N1CCC(C)CC1 (centres unmarked) | -21.6%
COc1ccc2c(c1)c(/C=C/c1cc[n+](C)cc1)cn2C.[I-] | 12.9%
COc1cccc(CN2CCC(C(=O)N3CCN(Cc4ccc5c(c4)OCO5)CC3)CC2)c1 | -19.8%
O=C(c1ccco1)N1CCN(Cc2nnc(-c3ccccc3)o2)CC1 | -55.5%
CC(OC(=O)c1ccc(-c2ccc(O)cc2)cc1)C(=O)NC1CCCCC1C (centres unmarked) | -6.35%
COC(=O)c1ccc(CN2CCC(CO)(Cc3cccc(OC)c3)CC2)cc1 | -66.1%
COc1ccc(N(C)S(=O)(=O)c2cccc(C(=O)NCC(c3cccs3)N(C)C)c2)cc1 (centres unmarked) | -52.3%
CCn1cc(C(=O)NCc2ccncc2)c(=O)c2cc(F)c(N3CCN(C(=O)c4ccco4)CC3)cc21 | -66.4%
O=C(/C=C/c1ccc(F)cc1)NCC1(c2ccccc2)CCOCC1 | -50.5%
CCOc1cc(NC(=O)c2ccccn2)c(OCC)cc1NC(=O)c1ccc(C)cc1 | -13.7%
C=CCOc1ccc(/C=C/C(=O)OCC(=O)NCCc2ccccc2)cc1 | 8.61%
O=P(O)(Oc1ccccc1)OC(c1ccccc1)C(F)(F)C(F)(F)F (centres unmarked) | 27.3%
COCCn1c(SCC(=O)Nc2ccc(C(C)=O)cc2)nc2c([nH]c3ccccc32)c1=O | 1.97%
COc1ccc(S(=O)(=O)N(C)CC(=O)N2CCC(C)CC2)cc1Cl | -0.646%
Cc1c(NS(=O)(=O)c2ccc(C(=O)NCc3ccc(F)cc3)cc2)c(=O)n(-c2ccccc2)n1C | -15%
CC1CCN(CC(=O)N2CCCc3c2c(=O)oc2ccc(OCc4ccccc4)cc32)CC1 | -10.5%
CC(=O)Nc1nc2ccc(S(=O)(=O)N3CCCCC3)cc2s1 | 11.4%
